Results on 40 compounds are retold here after PubChem BioAssay (NCATS).

Records with an inconclusive call do not appear. A call without a number means that no potency is given here. Activity calls are given as the source filed them. Calls come from the whole dose curve; as a rule, active = well fitted cell-killing curve with a large enough effect; inconclusive = small, poorly fitted or top-dose-only effect, or effect the other way; inactive = no such curve, though single readings can be large or run the other way.
Potency is the fitted concentration of half-maximal effect.

The nature of the assay: Quantitative High-Throughput drug screen in 47 multiple myeloma cell lines against the NCATS MIPE library collection: OPM1_PLB cell viability assay (AID 1918989). Note: nearly all actives have a fitted effect of over 40% in size. Particulars: CellTiter-Glo, 48 h; series mostly up to 45.8 µM. From the text:
PI: Beverly A. Mock Ph.D.
Laboratory of Cancer Biology and Genetics,
Center for Cancer Research, National Cancer Institute,
National Institute of Health, Bethesda, Maryland
Drug resistance and disease progression are common in multiple myeloma (MM) patients, underscoring the need for new therapeutic combinations. […] We hypothesized that effective combinations would reduce MYC expression and enhance p16 activity. […] These preclinical data identify potentially useful drug combinations for evaluation in drug-resistant MM and reveal potential mechanisms of combined drug sensitivity.
Described herein is the primary MIPE qHTS used to cherrypick compounds. Validated compounds were then further tested for potential synergistic activiy.
[1] Peat TJ, Gaikwad SM, Dubois W, Gyabaah-Kessie N, Zhang S, Gorjifard S, Phyo Z, Andres M, Hughitt VK, Simpson RM, Miller MA, Girvin AT, Taylor A, Williams D, D'Antonio N, Zhang Y, Rajagopalan A, Flietner E, Wilson K, Zhang X, Shinn P, Klumpp-Thomas C, McKnight C, Itkin Z, Chen L, Kazandijian D, Zhang J, Michalowski AM, Simmons JK, Keats J, Thomas CJ, Mock BA. Drug combinations identified by high-throughput screening promote cell cycle transition and upregulate Smad pathways in myeloma. Cancer Lett. 2023 Aug 1;568:216284. doi: 10.1016/j.canlet.2023.216284. Epub 2023 Jun 24. PMID: 37356470; PMCID: PMC10408729.
SEQUENCE No. (e.g., 1, 2, 3, etc.); […] (e.g., Cells, Incubation, Reagent, etc.); VALUE and DESCRIPTION.
1; Cells; 5 uL; white, solid bottom 1536-well Greiner assay plate.
2; Compounds; 23 nL; Kalypsis pin tool (Wako USA) equipped with a 1536-well pin head to transfer to the assay plates.
3; Incubation; 48 hours; 37C incubation.
4; Reagent;5uL; CellTiter Glo (Promega).
5; Detector; 425V; Luminescence; Viewlux PerkinElmer.
NOTES (numbers refer to Sequence numbers above)
1. The cell-based screening methods employed in this study were like those previously published. Briefly, the corresponding myeloma cell lines were screened in 1,536-well plates with 500 cells, 5-uL per well for inhibition of cell viability (assessed by measuring ATP levels with CellTiterGlo).
2. NCATS MIPE 4.0 library of approved and investigational drugs were added using the Kalypsis pin tool. Wells treated with DMSO only for 100% viability and media only for 0% viability were used as controls.
3. The assay plates were covered and incubated for 48 hours in a 37C, 5% CO2 incubator with controlled humidity.
4. After 48 hours, CellTilter-GloTM luminescent substrate mix (Promega) reagent was added to the assay plate and plates we incubated for 5 min at room temperature.
5. Signal was measured as median relative luminescence units on a ViewLux (PerkinElmer) multiplate reader.
[1] Heske CM, Davis MI, Baumgart JT, Wilson K, Gormally MV, Chen L, Zhang X, Ceribelli M, Duveau DY, Guha R, Ferrer M, Arnaldez FI, Ji J, Tran HL, Zhang Y, Mendoza A, Helman LJ, Thomas CJ. Matrix Screen Identifies Synergistic Combination of PARP Inhibitors and Nicotinamide Phosphoribosyltransferase (NAMPT) Inhibitors in Ewing Sarcoma. Clin Cancer Res. 2017 Dec 1;23(23):7301-7311. doi: 10.1158/1078-0432.CCR-17-1121. Epub 2017 Sep 12. PMID: 28899971; PMCID: PMC6636827.
For orientation: Cellular ATP, detected with luciferase, serves as a proxy for viable cell number.
For the compound `COC(=O)Nc1nc2ccc(C(=O)c3ccccc3)cc2[nH]1`, the Potency was 1.66 µM (active). As for `CC(C)OC(=O)OCOP(=O)(CO[C@H](C)Cn1cnc2c(N)ncnc21)OCOC(=O)OC(C)C`, the Potency entry was “inactive”. Turning to `COc1cc2c(Nc3ccc(Br)cc3F)ncnc2cc1OCC1CCN(C)CC1`, the Potency was 6.62 µM (active). Under `CC(=O)Oc1ccccc1C(=O)Nc1ncc([N+](=O)[O-])s1` stands 24.1 µM (active); under `Cc1onc(-c2ccccc2Cl)c1C(=O)N[C@@H]1C(=O)N2[C@@H]1SC(C)(C)[C@@H]2C(=O)O`, “inactive”; under `CC(C)C[C@H](NC(=O)[C@H](CCc1ccccc1)NC(=O)CN1CCOCC1)C(=O)N[C@@H](Cc1ccccc1)C(=O)N[C@@H](CC(C)C)C(=O)[C@@]1(C)CO1`, 0.0093 µM (active). On to `COc1cc([C@@H]2c3cc4c(cc3[C@H](O)[C@H]3COC(=O)[C@H]23)OCO4)cc(OC)c1OC`, for which the Potency entry was “inactive”. With `CC1(C)[C@H](C(=O)O)N2C(=O)C[C@H]2S1(=O)=O`, the Potency entry was “inactive”.

Regarding `CCC(=O)O[C@]1(C(=O)SCF)[C@H](C)C[C@H]2[C@@H]3C[C@H](F)C4=CC(=O)C=C[C@]4(C)[C@@]3(F)[C@@H](O)C[C@@]21C`, the Potency result is “inactive”. For the compound `CN1CCN(c2c(F)cc3c(=O)c(C(=O)O)cn4c3c2OCN4C)CC1`, the Potency result was “inactive”. For `Cc1ccc(S(=O)(=O)N[C@@H](Cc2ccccc2)C(=O)CCl)cc1`, the Potency was 9.35 µM (active). In the case of `CCN(C)C(=O)Oc1cccc([C@H](C)N(C)C)c1`, the Potency result was “inactive”. Under `COc1cc(NCc2ccc3nc(N)nc(N)c3c2C)cc(OC)c1OC` stands 5.9 µM (active); under `CN(CCOc1ccc(CC2SC(=O)NC2=O)cc1)c1ccccn1` (stereo not given), “inactive”.

`O[C@@H](CNC[C@H](O)[C@H]1CCc2cc(F)ccc2O1)[C@@H]1CCc2cc(F)ccc2O1`: the Potency was 26.4 µM (active).

Take `NNC(=O)c1ccncc1`: the Potency entry was “inactive”. In the case of `Cc1oc(=O)oc1CN1CCN(c2cc3c(cc2F)c(=O)c(C(=O)O)c2n3C(C)S2)CC1` (stereo not given), the Potency result was “inactive”.

Regarding `CCCN[C@H]1CCc2nc(N)sc2C1`, the Potency result is “inactive”. With `CC1CC2C3CCC4=CC(=O)C=C[C@]4(C)[C@@]3(F)[C@@H](O)C[C@]2(C)[C@@]1(O)C(=O)CO` (stereo not given in full), the Potency was 2.35 µM (active). `O=C(O)c1cn(C2CC2)c2cc(N3CCNCC3)c(F)cc2c1=O`: the Potency entry was “inactive”. For the compound `CNC(=O)c1cc(Oc2ccc(NC(=O)Nc3ccc(Cl)c(C(F)(F)F)c3)cc2)ccn1`, the Potency is 10.5 µM (active). On to `CC(C)(C)NC(=O)[C@H]1CC[C@H]2[C@@H]3CC[C@H]4NC(=O)C=C[C@]4(C)[C@H]3CC[C@]12C`, for which the Potency is 2.64 µM (active). Under `CCCCCCNC(=O)n1cc(F)c(=O)[nH]c1=O` stands “inactive”. Regarding `Cc1ccnc2c1NC(=O)c1cccnc1N2C1CC1`, the Potency result is “inactive”. In the case of `O=C(O)c1ccc(-n2nc(-c3ccccc3O)nc2-c2ccccc2O)cc1`, the Potency is 23.5 µM (active). Under `NC(=O)c1cccnc1` stands “inactive”; under `COc1cc2ncnc(Nc3cccc(Cl)c3)c2cc1OC`, 20.9 µM (active); under `O=C(O)c1cccnc1`, “inactive”. Consider `O=NN(CCCl)C(=O)NC1CCCCC1`, for which the Potency result was “inactive”. Regarding `S=P(N1CC1)(N1CC1)N1CC1`, the Potency result was “inactive”. On to `Cc1cccc(N(C)C(=S)Oc2ccc3ccccc3c2)c1`, for which the Potency entry is “inactive”.

Turning to `CC1=NN(c2ccccc2)C(=O)C1`, the Potency entry was “inactive”. For the compound `COc1ccc(C(=O)CC(=O)c2ccc(C(C)(C)C)cc2)cc1`, the Potency was 7.43 µM (active). Under `C[C@@H]1CN(c2c(F)c(N)c3c(=O)c(C(=O)O)cn(C4CC4)c3c2F)C[C@H](C)N1` stands “inactive”.

In the case of `CCCc1nc(C)c2c(=O)[nH]c(-c3cc(S(=O)(=O)N4CCN(CC)CC4)ccc3OCC)nn12`, the Potency was 7.43 µM (active). Turning to `COc1ccc2c(c1)c(CC(=O)OCC(=O)O)c(C)n2C(=O)c1ccc(Cl)cc1`, the Potency result is “inactive”. Regarding `Cc1cc(NS(=O)(=O)c2ccc(N)cc2)no1`, the Potency result was “inactive”. Turning to `OC(Cn1cncn1)(Cn1cncn1)c1ccc(F)cc1F`, the Potency entry is “inactive”. Consider `NC1(c2ccc(-c3nc4ccn5c(=O)[nH]nc5c4cc3-c3ccccc3)cc2)CCC1`, for which the Potency was 3.32 µM (active). For `CC(C)NCC(O)c1ccc(NS(C)(=O)=O)cc1` (stereo not given), the Potency entry is “inactive”.
